Results published in PubChem BioAssay (NCATS).
Results filed as inconclusive are left out. Unmarked numbers belong to inactive results. The call rests on the fitted dose curve; in most records, active means well fitted activation curve with a large enough effect; inconclusive means small, poorly fitted or top-dose-only effect; inactive means flat fitted curve, though single readings scatter.

experiment: Primary redox qHTS assay for identification of artifact compounds. (AID 1845223); conditions: Amplex Red/HRP redox cycling with DTT, fluorescence; series mostly up to 53.8 µM; redox activity (% of DA3003): at the top concentration;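 further: 0% = DMSO and 100% = reference compound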
Procedure, shortened: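 Amplex Red (25 uM) and HRP (250 mU/mL) in HBSS, with compounds for 15 min, then 250 uM DTT for 30 min, room temperature, dark. Fluorescence 525/598 nm read; normalized to DMSO and 10 uM DA3003; Hill fit.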

SMILES	redox activity (% of DA3003)
CC1(C)CCC2(C(=O)O)C(O)CC3(C)C(=CCC4C5(C)CCC(OC6OC(CO)C(O)C(O)C6OC6OC(CO)C(O)C(O)C6OC6OCC(O)(CO)C6O)C(C)(C)C5CCC43C)C2C1 (stereo not drawn)	17% [at 11.5 µM]
C/C=C1/C[N+](C)([O-])C2Cc3c([nH]c4ccccc34)C(=O)CC1C2C(=O)OC (stereo not drawn)	11%
COc1cc(-c2ccc(O)cc2)c(OC)c(O)c1C1=CC(=O)OC1CC(=O)O (stereo not drawn)	16.1%
COC(=O)C(CC1(O)c2ccccc2N2C(=O)C(CC(C)C)NC21)n1cnc2ccccc2c1=O (stereo not drawn)	0.656% [at 25.6 µM]
Cc1ccc(COC(=O)N2CC[C@@H](CNc3ncccn3)[C@@H](F)C2)cc1	6.32%
COc1cccc(Cn2ncc3c4sc(S(C)=O)cc4n(C)c3c2=O)c1 (stereo not drawn)	5.26%
CN1C(=O)N(c2cc(Cl)cc(Cl)c2)C(=O)[C@@]1(C)Cc1ccc(Br)cc1	1.95%
CC1(C)CC[C@]2(C(=O)O)CC[C@]3(C)C(=CCC4[C@@]5(C)CC[C@H](O[C@@H]6O[C@H](C(=O)O)[C@@H](O)[C@H](O)[C@H]6O)C(C)(C)C5CC[C@]43C)C2C1 (stereo partly drawn)	9.43% [at 25.6 µM]
C[C@@H]1C(=O)O[C@H](C)[C@H]1C[C@@H](O)[C@](C)(O)[C@H]1CC[C@@]2(O)C3=CC(=O)[C@@H]4C[C@@H](O)[C@@H](O)C[C@]4(C)C3CC[C@]12C (stereo partly drawn)	-8.36% [at 25.6 µM]
O=C(O)CC1CCC(c2ccc(-c3ccc(Nc4ccc(C(F)(F)F)nc4)cn3)cc2)CC1 (stereo not drawn)	0.66%
CC(=C\C(C)O)/C=C(\C)C(=O)CC1CC(CC(N)=O)CC(=O)O1 (stereo not drawn)	-6.96%
COc1ccc(CCC(=O)O)c(O[C@@H]2O[C@H](CO)[C@@H](O)[C@H](O)[C@H]2O)c1	-13.6%
C[C@@H]1O[C@@H](O[C@H]2[C@H](OC(=O)[C@]34CCC(C)(C)C[C@H]3C3=CCC5[C@@]6(C)C[C@@H](O)[C@@H](O)[C@@](C)(CO)C6[C@H](O)C[C@@]5(C)[C@]3(C)CC4)OC[C@H](O)[C@@H]2O)[C@H](O)[C@H](O)[C@H]1O[C@@H]1OC[C@@H](O)[C@H](O[C@H]2O[C@H](C)[C@@H](O)[C@H](O)[C@@H]2O)[C@H]1O (stereo partly drawn)	18.5% [at 11.5 µM]
